From PubChem BioAssay (NCI)
Compounds without any hit were thinned out: in the full panel of roughly 79,000, 15% have a hit. No stated cut-off is given here; in the data, active means growth inhibition above about 70%; inactive means the rest.

Columns and labels:
[1] = NCI Yeast Anticancer Drug Screen. Data for the rad50 strain (AID 155);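 further: 0% = growth of vehicle-only cultures of the same strain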; details: S. cerevisiae rad50 strain growth inhibition; at 50.0 µM; hits give high values
Procedure, shortened: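 Cells are treated with compound, grown, and their growth is then scored against vehicle-only cultures of the same repair-deficient yeast strain.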

[2] = NCI Yeast Anticancer Drug Screen. Data for the mec2-1 strain (AID 157); details: S. cerevisiae mec2-1 strain, at 50.0 µM, hits give high values
Procedure, shortened: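 Using mec2-1 yeast: add compound, measure growth, express inhibition versus vehicle-treated cultures.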

[3] = NCI Yeast Anticancer Drug Screen. Data for the sgs1 mgt1 strain (AID 161);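 further: 0% = growth of cultures given vehicle only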; details: S. cerevisiae sgs1 mgt1 strain, at 50.0 µM, hits give high values
Procedure, shortened: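 Percent growth inhibition was derived by comparing compound-exposed mutant yeast with vehicle-exposed cultures. The strain carries alterations in DNA damage repair.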

[4] = NCI Yeast Anticancer Drug Screen. Data for the cln2 rad14 strain (AID 165);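 further: 0% = growth equal to vehicle treated cultures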; details: S. cerevisiae cln2 rad14 strain, at 50.0 µM, hits give high values
Procedure, shortened: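 Yeast strain cln2 rad14, bearing defects in cell cycle control and DNA repair, serves as the test system; values reflect growth inhibition compared with vehicle.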

[5] = NCI Yeast Anticancer Drug Screen. Data for the bub3 strain (AID 167); details: S. cerevisiae bub3 mutant strain, at 50.0 µM, hits give high values
Procedure, shortened: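 Part of a panel of yeast mutants defective in DNA damage repair or cell cycle regulation. Each strain is grown with compound, and inhibition is calculated relative to solvent-treated cultures.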

[6] = NCI Yeast Anticancer Drug Screen. Data for the mlh1 rad18 strain (AID 175); details: S. cerevisiae mlh1 rad18 strain growth inhibition; at 50.0 µM; hits give high values
Procedure, shortened: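 Steps: expose repair-defective yeast to compound; measure growth; express inhibition against vehicle-treated controls.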

Measured: growth inhibition

COC(=O)C(C(=O)c1ccccc1)c1ccccc1 (stereo unspecified)
inactive: [1] 30.6% | [2] 16.9% | [3] 9.5% | [4] 6.35% | [5] 8.4% | [6] 38.7%

O=C(O)C(c1ccc(-c2ccccc2)cc1)C1CCCCC1 (stereo unspecified)
inactive: [1] 47.9% | [2] 26.4% | [3] 50.2% | [4] 3.35% | [5] 45% | [6] 40.5%

Nc1cccc(/C=C/c2ccc([N+](=O)[O-])cc2)c1
inactive: [1] -2.3% | [2] 24.6% | [3] 54.7% | [4] -12.4% | [5] 30% | [6] 39.5%

COc1ccc(-c2cc(N)c3c(c2O)C(=O)c2c(N)ccc(O)c2C3=O)cc1
inactive: [1] 13.3% | [2] 4.75% | [3] 4.75% | [4] -23.6% | [5] -4.65% | [6] 9.25%

COC(=O)C1(O)CCC(C)CC1 (stereo unspecified)
inactive: [1] 14.4% | [2] -9.25% | [3] -8.65% | [4] -26.3% | [5] 2.1% | [6] 14.8%

CCCOC(=O)NC(C)C(=O)NC(CCC(=O)NC(CCCC(N)C(=O)O)C(=O)NC(C)C(=O)O)C(=O)O (stereo unspecified)
inactive: [1] -20.8% | [2] -19.9% | [3] -37.6% | [4] -9.25% | [5] 21.6% | [6] -10.8%

SC1CCCN(Cc2ccccc2)C1 (stereo unspecified)
inactive: [1] 24.9% | [2] 4.9% | [3] 2.15% | [4] 33.8% | [5] 8.9% | [6] 17.6%

COC(=O)C1(CC(=O)c2ccc(N3CCN(c4ccc(C(=O)CC5(C(=O)OC)NC(=S)NC(=O)C5C#N)cc4)CC3)cc2)NC(=S)NC(=O)C1C#N (stereo unspecified)
inactive: [1] -19.5% | [2] -0.6% | [3] -21.4% | [4] 3.95% | [5] -18% | [6] -17.1%

CC12CC(=O)C3C(CCC4CC(OS(=O)(=O)O)CCC43C)C1CC1OC(=O)C=C12 (stereo unspecified)
inactive: [1] 18.2% | [2] -8.75% | [3] -5.85% | [4] 15.9% | [5] -0.9% | [6] 25.6%

O=c1ccc2cc3ccoc3c(OCCOCCOCCOCCOc3c4occc4cc4ccc(=O)oc34)c2o1
inactive: [1] 14.7% | [2] 17.4% | [3] 11.4% | [4] -17.2% | [5] 3.5% | [6] 26.8%

C=CC12COC(=O)CC1CCC(=O)C2 (stereo unspecified)
inactive: [1] 4.75% | [2] -10.2% | [3] -14.2% | [4] -19.4% | [5] 13.4% | [6] -5.4%

c1ccc(CCCCc2ccc(CCCCc3ccccc3)cc2)cc1
inactive: [1] 12.2% | [2] -3.55% | [3] -2.45% | [4] -6.35% | [5] -2.2% | [6] 6.1%

Cc1cccc(-n2c(N)cc(=O)[nH]c2=S)n1
inactive: [1] -11.5% | [2] -2.2% | [3] -7.8% | [4] -38.4% | [5] -10.1% | [6] -4.15%

CCOC(=O)c1c(N)[nH]c(SSc2[nH]c(N)c(C(=O)OCC)c2C(=O)OCC)c1C(=O)OCC
inactive: [1] 25.6% | [2] 3.85% | [3] 30.3% | [4] 13.7% | [5] 17.8% | [6] 20.3%

ON(C(=NCc1ccccc1)c1ccccc1)c1ccccc1
inactive: [1] 2.25% | [2] 10.6% | [3] 9.65% | [4] -17.4% | [5] 12.4% | [6] 14.7%

CNC(=S)c1ccc(Cl)cc1
inactive: [1] 12.3% | [2] -20.6% | [3] -15.1% | [4] -29.8% | [5] -2.05% | [6] 11.3%

CCOC(=O)c1cc(Cl)nc(Cl)c1
inactive: [1] 6.95% | [2] -16.6% | [3] -1.8% | [4] -3.15% | [5] 4.5% | [6] -10.4%

Cc1cc(Cl)cc(CN(C)Cn2c(=O)cc[nH]c2=O)c1O
inactive: [1] 6.45% | [2] -7.65% | [3] 2.7% | [4] -31.9% | [5] 8.45% | [6] 2.2%

CCS(=O)(=O)OCCOC
inactive: [1] -2.65% | [2] -26.1% | [3] -17.1% | [4] 57.6% | [5] -14.8% | [6] 10.2%

CCCCc1c(C#N)c(=O)n2c(N)c(C#N)cnc2c1SC
inactive: [1] 18.9% | [2] 8.45% | [3] 21.2% | [4] 1.5% | [5] 12.7% | [6] 25.8%

CCOC(=O)C(CCc1ccc([N+](=O)[O-])cc1)(CCc1ccc([N+](=O)[O-])cc1)C(=O)OCC
inactive: [1] -8.7% | [2] -16.1% | [3] -7.3% | [4] -29.1% | [5] -0.3% | [6] 6.15%

CC1(C)OC2OC(COC(=O)c3ccc([N+](=O)[O-])cc3)C3OC(C)(C)OC3C2O1 (stereo unspecified)
inactive: [1] -13.6% | [2] -8.45% | [3] -8.85% | [4] -28.1% | [5] 0.85% | [6] -25.4%

CCOC(=O)C(C)(C(=O)OCC)c1c[n+]([O-])c2ccccc2c1[N+](=O)[O-]
inactive: [1] 13.8% | [2] -5.15% | [3] 19.3% | [4] -22.4% | [5] -4.55% | [6] 12.9%

CCCCCCC(=O)N1SC(NC(=O)OC)=Nc2ccccc21
inactive: [1] 5.55% | [2] 7.3% | [3] 27.6% | [4] 36.5% | [5] 69.7% | [6] 41%

O=C1c2ccccc2C(=O)c2c1ccc(C1C(=O)c3ccccc3C1=O)c2-c1c(C2C(=O)c3ccccc3C2=O)ccc2c1C(=O)c1ccccc1C2=O
inactive: [1] -18.4% | [2] -16.8% | [3] -35.5% | [4] -17.5% | [5] -33.1% | [6] 4.15%

CNC(=O)C(c1ccccc1)C(O)c1ccccc1 (stereo unspecified)
inactive: [1] 10.8% | [2] -3.7% | [3] -11.4% | [4] 10.4% | [5] -0.15% | [6] -10.5%

Cc1nn(C(=O)c2ccncc2)c2c1C(c1cccc([N+](=O)[O-])c1)SC(N)=N2 (stereo unspecified)
inactive: [1] -55.5% | [2] -45.6% | [3] -32.2% | [4] 2.1% | [5] -10.6% | [6] -28.2%

Cc1ccc2c(c1)CCCN2
inactive: [1] 7.2% | [2] 11.2% | [3] 4.65% | [4] 21.6% | [5] 9.8% | [6] 7.55%

O=C1OC(c2ccccc2)=N/C1=C\c1cc2c(cc1Cl)OCO2
inactive: [1] 4.05% | [2] 11.7% | [3] 16.1% | [4] -25.3% | [5] -5.7% | [6] 20.1%

CCOC(=O)C1=C(O)c2ccc(OC)cc2C(=O)C1=O
inactive: [1] -5.5% | [2] -10.5% | [3] 12.7% | [4] 2.05% | [5] -9% | [6] 0.3%

O=c1[nH]c2cc(Cl)ccc2nc1/C=C(\O)c1ccccc1
inactive: [1] 1.35% | [2] -18.9% | [3] -5.9% | [4] 4.55% | [5] -19.1% | [6] 20.1%

CCOC(=O)c1c[nH]c2ccccc2c1=O
inactive: [1] 1.65% | [2] -8.95% | [3] -0.35% | [4] -16% | [5] -7.9% | [6] 2.2%

CN(CC(=O)c1ccc(I)cc1)Cc1ccccc1
inactive: [1] 28.1% | [2] -1.25% | [3] 16.4% | [4] -5.9% | [5] 12.8% | [6] 45.7%

O=C1NC(Cc2ccc(O)cc2)C(=O)N2CCCC12 (stereo unspecified)
inactive: [1] 1.25% | [2] -3% | [3] -34.6% | [4] 0.4% | [5] -18.2% | [6] -14.2%

CCSc1n[nH]c(=S)c2nc[nH]c12
inactive: [1] 12.7% | [2] 2.6% | [3] 3.7% | [4] 6.3% | [5] 8.55% | [6] -6.25%

O=CC(O)C(O)C(O)C1CNC(=S)O1 (stereo unspecified)
inactive: [1] 4.9% | [2] -14.7% | [3] -10.3% | [4] -2.25% | [5] 4.05% | [6] 6.9%

NC(N)=NCCS(=O)(=O)O
inactive: [1] 5.8% | [2] 7.35% | [3] -2% | [4] 9.1% | [5] -2.35% | [6] 20.4%

c1ccc2c[n+]3cc4ccccc4cc3cc2c1
inactive: [1] 30.9% | [2] 23.4% | [3] 53.7% | [4] 31.3% | [5] 33% | [6] 56.1%

Cc1cccnc1Nc1ncccc1C
inactive: [1] 13.8% | [2] -18.8% | [3] 10.9% | [4] 14.3% | [5] 8.3% | [6] 10.8%

CCN(CC)C(C)(C)C(=O)/C=C/c1ccc(C)cc1
inactive: [1] 5.45% | [2] -3.75% | [3] -16.5% | [4] 12.3% | [5] 5.75% | [6] 43.1%

O=C(O)/C(Br)=C(\Br)c1ccccc1
inactive: [1] 23.9% | [2] 15.8% | [3] 14.6% | [4] 14.4% | [5] 1.55% | [6] 12.5%
